The supplement of paper PMC6992640
± gives the standard deviation of the averaged measurements.
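Note: PDX cells carrying CMV promoter-driven luciferase, viability read as total photon flux per second by IVIS imaging following D-luciferin, vehicle control 0.1% DMSO.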

The compounds below were run on WHIM2 (cells of a triple-negative basal-like breast cancer xenograft) (assay: cell viability (% of vehicle); higher = less cytotoxic). Conditions: 10 µM; 72 h.
With C=CC[C@@H]1/C=C(\C)C[C@H](C)C[C@H](OC)[C@H]2O[C@@](O)(C(=O)C(=O)N3CCCC[C@H]3C(=O)O[C@H](/C(C)=C/[C@@H]3CC[C@@H](O)[C@H](OC)C3)[C@H](C)[C@@H](O)CC1=O)[C@H](C)C[C@@H]2OC [Tacrolimus (FK506)] the cell viability was 85.9 ± 20. For O=C1CCC(N2C(=O)c3ccccc3C2=O)C(=O)N1 (configuration not stated) [Thalidomide], the cell viability was 103 ± 19. Work on COc1cc2nc(N3CCN(C(=O)c4ccco4)CC3)nc(N)c2cc1OC.Cl [Prazosin HCl] yielded a cell viability of 52.5 ± 4.7. With Oc1ccc(OC2CCCCO2)cc1 (configuration not stated) [Deoxyarbutin] the cell viability was 132 ± 34. Compound COc1ccccc1N1CCN(CCCNc2cc(=O)n(C)c(=O)n2C)CC1.Cl [Urapidil HCl] has a cell viability of 98.8 ± 5.4. With O=C(O)CCC(=O)O.O=C(OC1CN2CCC1CC2)N1CCc2ccccc2C1c1ccccc1 (configuration not stated) [Solifenacin succinate] the cell viability was 76.8 ± 2.9. COc1ccc(O)cc1 [Mequinol] was tested, and the cell viability was 96.5 ± 20. CCC(CO)NCCNC(CC)CO.Cl.Cl (configuration not stated) [Ethambutol HCl] showed a cell viability of 93.4 ± 21. With CC(NC(=O)C(O)C(C)C)C(=O)NC1C(=O)N(C)CCc2ccccc21 (configuration not stated) the cell viability was 69.98 ± 0.17. CC12CCC3c4ccc(OC(=O)c5ccccc5)cc4CCC3C1CCC2O (configuration not stated) [Estradiol Benzoate] showed a cell viability of 132 ± 29. CC(CN1CC(=O)NC(=O)C1)N1CC(=O)NC(=O)C1.Cl (configuration not stated) [Dexrazoxane HCl (ICRF-187, ADR-529)] was tested, and the cell viability was 70.2 ± 19. CCC1OC(=O)C(C)C(OC2CC(C)(OC)C(O)C(C)O2)C(C)C(OC2OC(C)CC(N(C)C)C2O)C(C)(O)CC(C)C2NC(COCCOC)OC(C2C)C1(C)O (configuration not stated) [Dirithromycin] was tested, and the cell viability was 90.6 ± 12.
